Records with an inconclusive call do not appear. The source made the active and inactive calls. Calls follow the shape of the dose curve; as a rule, active = well fitted cell-killing curve with a large enough effect; inconclusive = small, poorly fitted or top-dose-only effect, or effect the other way; inactive = no such curve, though single readings can be large or run the other way.
Experiments:
[1] = Quantitative High-Throughput drug screen in 47 multiple myeloma cell lines against the NCATS MIPE library collection: OCIMY1_PLB cell viability assay (AID 1918979); also: series mostly up to about 46 µM; nearly all actives have a fitted effect of over 35% in size
Outline: (§1)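 Viability after 48 h drug exposure was measured as ATP-dependent luminescence. Cells, 500 per well, sat at 37 °C under 5% CO2; DMSO wells set 100%, media-only wells 0%.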

[2] = Quantitative High-Throughput drug screen in 47 multiple myeloma cell lines against the NCATS MIPE library collection: MM1R_ATCC cell viability assay (AID 1918981); also: nearly all actives have a fitted effect of over 35% in size; also: potency is read from the fitted curve at half-maximal effect
Outline: as §1

[3] = Quantitative High-Throughput drug screen in 47 multiple myeloma cell lines against the NCATS MIPE library collection: OCIMY5_PLB cell viability assay (AID 1918988); also: nearly all actives have a fitted effect of over 65% in size; also: potency is read from the fitted curve at half-maximal effect
Outline: as §1

[4] = Quantitative High-Throughput drug screen in 47 multiple myeloma cell lines against the NCATS MIPE library collection: MM1S_ATCC cell viability assay (AID 1918980); also: nearly all actives have a fitted effect of over 45% in size; also: potency is read from the fitted curve at half-maximal effect
Outline: as §1

[5] = Quantitative High-Throughput drug screen in 47 multiple myeloma cell lines against the NCATS MIPE library collection: LP1_DSMZ cell viability assay (AID 1918982); also: nearly all actives have a fitted effect of over 35% in size; also: potency is read from the fitted curve at half-maximal effect
Outline: as §1

[6] = Quantitative High-Throughput drug screen in 47 multiple myeloma cell lines against the NCATS MIPE library collection: OPM1_PLB cell viability assay (AID 1918989); also: nearly all actives have a fitted effect of over 40% in size; also: potency is read from the fitted curve at half-maximal effect
Outline: as §1

[7] = Quantitative High-Throughput drug screen in 47 multiple myeloma cell lines against the NCATS MIPE library collection: KMS28PE_JCRB cell viability assay (AID 1918983); also: nearly all actives have a fitted effect of over 35% in size; also: potency is read from the fitted curve at half-maximal effect
Outline: as §1

[8] = Quantitative High-Throughput drug screen in 47 multiple myeloma cell lines against the NCATS MIPE library collection: L363_DSMZ cell viability assay (AID 1918984); also: nearly all actives have a fitted effect of over 40% in size; also: potency is read from the fitted curve at half-maximal effect
Outline: as §1

[9] = Quantitative High-Throughput drug screen in 47 multiple myeloma cell lines against the NCATS MIPE library collection: KMS34_JCRB cell viability assay (AID 1918985); also: nearly all actives have a fitted effect of over 40% in size; also: potency is read from the fitted curve at half-maximal effect
Outline: as §1

[10] = Quantitative High-Throughput drug screen in 47 multiple myeloma cell lines against the NCATS MIPE library collection: OCIMY7_PLB cell viability assay (AID 1918987); also: nearly all actives have a fitted effect of over 65% in size; also: potency is read from the fitted curve at half-maximal effect
Outline: as §1

SMILES | Potency [1] | Potency [2] | Potency [3] | Potency [4] | Potency [5] | Potency [6] | Potency [7] | Potency [8] | Potency [9] | Potency [10]
NC(=O)c1ccc(-c2nc(-c3ccc4c(c3)OCCO4)c(-c3ccccn3)[nH]2)cc1 | inactive | inactive | 18.7 µM (active) | – | – | – | – | – | – | –
CC(C[N+](C)(C)C)OC(N)=O (stereo not drawn) | – | inactive | 16.6 µM (active) | inactive | inactive | inactive | – | – | – | –
O=C1CCC(N2C(=O)c3ccccc3C2=O)C(=O)N1 (stereo not drawn) | inactive | – | – | – | inactive | inactive | – | – | – | –
CS(=O)(=O)Oc1ccc2c(NC(N)=O)c(C(=O)c3ccc(Cl)cc3Cl)oc2c1 | – | inactive | inactive | 2.96 µM (active) | inactive | 20.9 µM (active) | inactive | 6.62 µM (active) | inactive | –
OC(CCN1CCCCC1)(c1ccccc1)C1CC2C=CC1C2 (stereo not drawn) | inactive | – | inactive | – | inactive | inactive | inactive | – | inactive | –
N=c1nc(N2CCCCC2)cc(N)n1O | – | inactive | – | inactive | inactive | 16.6 µM (active) | inactive | – | – | 37.2 µM (active)
COc1ccccc1-c1cccc(-c2c(O)c3cc(C#N)c(Cl)cc3[nH]c2=O)c1 | – | inactive | inactive | inactive | – | – | inactive | – | inactive | –
CCn1c(-c2nonc2N)nc2cnc(Oc3cccc(NC(=O)c4ccc(OCCN5CCOCC5)cc4)c3)cc21 | – | 16.6 µM (active) | – | 18.7 µM (active) | 14.8 µM (active) | 16.6 µM (active) | – | 8.33 µM (active) | – | 2.35 µM (active)
CN1CCN(CCCN2c3ccccc3Sc3ccc(C(F)(F)F)cc32)CC1 | – | inactive | inactive | 1.05 µM (active) | inactive | 26.4 µM (active) | – | – | inactive | 5.9 µM (active)
CCOC(=O)C1=C[C@]2(CC)CCCN3CCc4c(n1c1ccccc41)[C@@H]32 | – | 11.8 µM (active) | 13.2 µM (active) | 11.8 µM (active) | 20.9 µM (active) | 8.33 µM (active) | 20.9 µM (active) | 11.8 µM (active) | – | 9.35 µM (active)
CS(=O)(=O)c1cccc(CNc2nc(Nc3ccc4c(c3)CCC(=O)N4)ncc2C(F)(F)F)c1 | – | 20.9 µM (active) | 18.7 µM (active) | 18.7 µM (active) | 18.7 µM (active) | 18.7 µM (active) | 23.5 µM (active) | – | – | 14.8 µM (active)
CCOc1cc(N2CCC(O)CC2)ccc1Nc1ncc2c(n1)N(C)c1ccccc1C(=O)N2C | – | 16.6 µM (active) | 14.8 µM (active) | 5.26 µM (active) | – | 2.96 µM (active) | 16.6 µM (active) | 0.526 µM (active) | 10.5 µM (active) | 6.62 µM (active)
O=C(O)CCc1ccc(NCc2cccc(Oc3ccccc3)c2)cc1 | – | inactive | inactive | inactive | inactive | – | inactive | – | inactive | –
Nc1nc2ccc(OC(F)(F)F)cc2s1 | – | – | – | 2.64 µM (active) | – | – | 23.5 µM (active) | – | – | inactive
COc1ccccc1[C@H](c1cccc2ccccc12)[C@@](C)(C#N)C(=O)N1CCC(c2cccc(C(F)(F)F)c2)CC1 | – | 4.69 µM (active) | 4.69 µM (active) | 5.9 µM (active) | – | 5.9 µM (active) | 4.18 µM (active) | – | – | 5.9 µM (active)
COc1ccc2nc(S(=O)Cc3ncc(C)c(OC)c3C)[nH]c2c1 (stereo not drawn) | – | – | inactive | 18.7 µM (active) | inactive | – | – | – | inactive | 16.6 µM (active)
Nc1ncnc2nc(-c3ccc(N4CCOCC4)nc3)cc(-c3cccc(Br)c3)c12 | – | – | 16.6 µM (active) | 23.5 µM (active) | – | 20.9 µM (active) | – | – | – | –
Cn1cnc2c(F)c(Nc3ccc(Br)cc3Cl)c(C(=O)NOCCO)cc21 | – | 18.7 µM (active) | 9.35 µM (active) | 7.43 µM (active) | – | – | 9.35 µM (active) | – | – | 0.0469 µM (active)
CCc1cncnc1N1CCN(Cc2nc3ccc(C(F)(F)F)cc3[nH]2)CC1 | – | 18.7 µM (active) | 23.5 µM (active) | 18.7 µM (active) | – | 18.7 µM (active) | 20.9 µM (active) | – | – | 23.5 µM (active)
CCCc1nn(C)c2c(=O)[nH]c(-c3cc(S(=O)(=O)N4CCN(C)CC4)ccc3OCC)nc12 | – | – | 7.43 µM (active) | 20.9 µM (active) | – | – | – | inactive | – | –
Oc1cccc(-c2nc(N3CCOCC3)c3oc4ncccc4c3n2)c1 | – | 0.0679 µM (active) | 0.382 µM (active) | 0.0679 µM (active) | – | 0.0855 µM (active) | 0.0762 µM (active) | – | – | –
CCOC(=O)N1CCC(=C2c3ccc(Cl)cc3CCc3cccnc32)CC1 | – | – | 20.9 µM (active) | 29.6 µM (active) | – | – | – | inactive | 26.4 µM (active) | –
COc1cccc2cc(-c3nc(C4CCC(C(=O)O)CC4)n4ncnc(N)c34)[nH]c12 (stereo not drawn) | – | 0.469 µM (active) | 1.32 µM (active) | 0.469 µM (active) | – | 2.35 µM (active) | 0.469 µM (active) | – | – | 4.18 µM (active)
C[C@]1(c2nc3c(C(N)=O)cccc3[nH]2)CCCN1 | – | inactive | – | 4.69 µM (active) | – | inactive | inactive | – | – | 5.26 µM (active)
Cc1cccc(-c2nn(C(=S)Nc3ccccc3)cc2-c2ccnc3ccccc23)n1 | – | – | 1.48 µM (active) | 16.6 µM (active) | 20.9 µM (active) | 6.62 µM (active) | 18.7 µM (active) | – | – | –
NCCc1ccc(O)c(O)c1 | – | – | 20.9 µM (active) | 20.9 µM (active) | 8.33 µM (active) | – | – | 23.5 µM (active) | 8.33 µM (active) | –
Cc1cc2c(F)c(Oc3ncnn4cc(OC[C@@H](C)O)c(C)c34)ccc2[nH]1 | – | – | – | 16.6 µM (active) | – | 20.9 µM (active) | 20.9 µM (active) | – | – | –
Cn1cc(-c2ccc3nnc(C(F)(F)c4ccc5ncccc5c4)n3n2)cn1 | – | – | 16.6 µM (active) | 8.33 µM (active) | – | – | inactive | – | – | –
S=C(NCc1ccc2c(c1)OCO2)N1CCN(c2ncnc3c2oc2ccccc23)CC1 | – | – | 9.59 µM (active) | 3.82 µM (active) | 2.7 µM (active) | 2.41 µM (active) | 6.05 µM (active) | 0.605 µM (active) | inactive | 4.29 µM (active)
